# Results from PubChem BioAssay (NCATS).
# Results filed as inconclusive are left out. The source made the active and inactive calls. Calls come from the whole dose curve; as a rule, active = well fitted cell-killing curve with a large enough effect; inconclusive = small, poorly fitted or top-dose-only effect, or effect the other way; inactive = no such curve, though single readings can be large or run the other way.
# Assay: Viability qHTS for spleen associated tyrosine kinase inhibitor (SYKi) drug resistant MV4-11 cells (AID 1963824); note: nearly all actives have a fitted effect of over 35% in size
# Conditions: SYKi-resistant MV4-11 viability, CellTiter-Glo, 72 h; series mostly up to 45 µM; viability, % of control: at the top concentration
# Procedure, shortened: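 CellTiter-Glo luminescence, read 10 min after reagent addition, reports viability after a 72 hr compound exposure. Cells are an MV4-11 line made resistant to SYK inhibition, seeded at 500 per well onto compound-containing plates.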
# Potency is the fitted concentration of half-maximal effect.
SMILES,"viability, % of control",Potency
CC[C@H](Nc1ncnc2nc[nH]c12)c1nc2cccc(F)c2c(=O)n1-c1ccccc1,61.7% [at 9.25 µM] (inactive),
C=C[C@H](/C=C\c1ccc(O)cc1)c1ccc(O)cc1,,18.4 µM (active)
O=C(NCCN1CCOCC1)c1cc2c(Oc3ccc(NC(=O)C4(C(=O)Nc5ccc(F)cc5)CC4)cc3)ccnc2[nH]1,,0.0411 µM (active)
CC1=C2[C@@H]([C@H](C)CC[C@H]2/C=C(\C)C(=O)O)[C@H](O)C1,63.4% (inactive),
C[C@@H]1C[C@H]2O[C@@H]2/C=C\C=C\C(=O)Cc2c(Cl)c(O)cc(O)c2C(=O)O1,,0.0718 µM (active)
C[C@@H](CC[C@@H]1[C@@]2(C)CCCC(C)(C)C2CC[C@@]1(C)O)CC(=O)O (stereo partly drawn),81.9% (inactive),
CCN(CC)CC1CCN(c2ncc3ncnc(Nc4ccc(F)c(Cl)c4)c3n2)CC1,,2.91 µM (active)
CC(=O)N1CCN([C@H]2CCN(C(=O)N(C)[C@H](C)c3cc(C(F)(F)F)cc(C(F)(F)F)c3)[C@@H](c3ccc(F)cc3C)C2)CC1,,8.2 µM (active)
